Reference: PubChem BioAssay AID1159580 (chemical genetic matrix, 2015)
The campaign covered roughly 5,500 compounds. About 2,000 (36%) were called active. Not shown: some 18% with an inconclusive outcome. Rule as the data show it: active = normalized growth mostly below about 0.91 (no sharp cut-off); inconclusive = no clear call, values can overlap the other calls; inactive = mostly above about 0.92. This is one part of the list.

Experiment: chemical genetic growth profiling, strain panel (AID 1159580);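 also: tested at 20 µM; growth read once vehicle control cultures reached saturation at 30 °C; 1 = growth at the plate median or of vehicle wells; lower values mean less growth of the strain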
Conditions: growth OD
[1] = S. cerevisiae deletion strains, locus YAL013W, strain DEP1, stronger effect = lower value
[2] = S. cerevisiae deletion strains, locus YBR229C, strain ROT2, stronger effect = lower value
[3] = S. cerevisiae deletion strains, locus YDL101C, strain DUN1, stronger effect = lower value
[4] = S. cerevisiae deletion strains, locus YDL134C, strain PPH21, stronger effect = lower value
[5] = S. cerevisiae deletion strains, locus YDR150W, strain NUM1, stronger effect = lower value
[6] = S. cerevisiae deletion strains, locus YEL061C, strain CIN8, stronger effect = lower value
[7] = S. cerevisiae deletion strains, locus YGR078C, strain PAC10, stronger effect = lower value
[8] = S. cerevisiae deletion strains, locus YHR030C, strain SLT2, stronger effect = lower value
[9] = S. cerevisiae deletion strains, locus YHR087W, strain rtc3, stronger effect = lower value
[10] = S. cerevisiae deletion strains, locus YJR043C, strain POL32, stronger effect = lower value
[11] = S. cerevisiae deletion strains, locus YJR075W, strain HOC1, stronger effect = lower value
[12] = S. cerevisiae deletion strains, locus YLR039C, strain RIC1, stronger effect = lower value
[13] = S. cerevisiae deletion strains, locus YLR058C, strain SHM2 (second series), stronger effect = lower value
[14] = S. cerevisiae deletion strains, locus YLR085C, strain ARP6, stronger effect = lower value
[15] = S. cerevisiae deletion strains, locus YLR262C, strain YPT6, stronger effect = lower value
[16] = S. cerevisiae deletion strains, locus YML094W, strain GIM5, stronger effect = lower value
[17] = S. cerevisiae deletion strains, locus YMR219W, strain ESC1, stronger effect = lower value
[18] = S. cerevisiae deletion strains, locus YMR263W, strain SAP30, stronger effect = lower value
[19] = S. cerevisiae deletion strains, locus YMR307W, strain GAS1, stronger effect = lower value
[20] = S. cerevisiae deletion strains, locus YNL128W, strain TEP1, stronger effect = lower value
[21] = S. cerevisiae deletion strains, locus YNL153C, strain GIM3, stronger effect = lower value
[22] = S. cerevisiae deletion strains, locus YNL298W, strain CLA4 (second series), stronger effect = lower value
[23] = S. cerevisiae deletion strains, locus YNL322C, strain KRE1, stronger effect = lower value
[24] = S. cerevisiae deletion strains, locus YNR030W, strain Alg12, stronger effect = lower value
[25] = S. cerevisiae deletion strains, locus YPL055C, strain LGE1, stronger effect = lower value
[26] = S. cerevisiae deletion strains, locus YPL241C, strain CIN2, stronger effect = lower value
[27] = S. cerevisiae deletion strains, locus YPR135W, strain CTF4, stronger effect = lower value

Measured: normalized growth

COc1ccc(C=Nc2ccc(O)cc2)cc1
inactive: [1] 0.999 | [2] 1.01 | S. cerevisiae deletion strains, locus YCL061C, strain MRC1, stronger effect = lower value 0.979 | [3] 1.03 | [4] 1.03 | [5] 0.975 | [6] 1.05 | [7] 0.996 | [8] 1.04 | [9] 0.998 | [10] 0.99 | [11] 1.04 | S. cerevisiae deletion strains, locus YKL190W, strain CNB1, stronger effect = lower value 1.02 | [12] 0.936 | [13] 1.02 | [14] 1.03 | [15] 0.931 | [16] 1.01 | [17] 0.996 | [18] 1.02 | [19] 1.15 | [20] 1.02 | [21] 1.01 | [22] 1.04 | [23] 0.994 | [24] 1.01 | [25] 1.04 | [26] 0.987 | [27] 0.995

COc1ccc(N=Cc2ccccc2O)cc1
active: [15] 0.813
inactive: [1] 0.993 | [2] 0.99 | [3] 0.991 | [4] 1.01 | [5] 0.952 | [6] 0.991 | [7] 0.995 | [8] 0.879 | [9] 0.969 | [10] 0.956 | [11] 0.967 | [12] 0.841 | [13] 0.988 | [14] 0.999 | [16] 0.978 | [17] 0.976 | [18] 0.963 | [20] 0.986 | [21] 1.01 | [22] 0.975 | [23] 0.985 | [24] 0.973 | S. cerevisiae deletion strains, locus YOL006C, strain TOP1, stronger effect = lower value 0.819 | [25] 0.912 | [26] 0.977 | [27] 0.86 | S. cerevisiae strains, strain wild type, stronger effect = lower value 0.977

CCCN(CCC)CCc1c[nH]c2ccc(C(N)=O)cc12
inactive: S. cerevisiae deletion strains, locus YAL040C, strain CLN3, stronger effect = lower value 1.07 | S. cerevisiae deletion strains, locus YCL061C, strain MRC1 (second series), stronger effect = lower value 0.996 | S. cerevisiae deletion strains, locus YDR363W, strain ESC2, stronger effect = lower value 0.981 | S. cerevisiae deletion strains, locus YER002W, strain NOP16, stronger effect = lower value 0.991 | [18] 0.988 | [19] 1 | S. cerevisiae deletion strains, locus YNL175C, strain NOP13, stronger effect = lower value 1.05 | S. cerevisiae deletion strains, locus YNL197C, strain WHI3, stronger effect = lower value 1.02 | S. cerevisiae deletion strains, locus YNL224C, strain SQS1, stronger effect = lower value 0.994 | [23] 0.95 | S. cerevisiae deletion strains, locus YOR083W, strain WHI5 (second series), stronger effect = lower value 1.01 | [26] 0.988
